Source: paper PMC4336329 (PLoS ONE, 2015)
The campaign covered roughly 310,000 compounds. About 14,000 (4.5%) showed an effect of 50% or more. Effects have a minus sign here. The sample as a whole holds a higher share of strong results than the screen did.

Biological target: human ether-à-go-go-related gene (hERG) potassium channel (human, UniProt Q12809)
Assay: primary screen, population patch clamp on CHO cells stably expressing hERG; higher = less effect of the substance
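Note: peak tail current of the secondary pulse compared with the same well before compound.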

human ether-à-go-go-related gene (hERG) potassium channel, sequence (Q12809 whole entry, looked up): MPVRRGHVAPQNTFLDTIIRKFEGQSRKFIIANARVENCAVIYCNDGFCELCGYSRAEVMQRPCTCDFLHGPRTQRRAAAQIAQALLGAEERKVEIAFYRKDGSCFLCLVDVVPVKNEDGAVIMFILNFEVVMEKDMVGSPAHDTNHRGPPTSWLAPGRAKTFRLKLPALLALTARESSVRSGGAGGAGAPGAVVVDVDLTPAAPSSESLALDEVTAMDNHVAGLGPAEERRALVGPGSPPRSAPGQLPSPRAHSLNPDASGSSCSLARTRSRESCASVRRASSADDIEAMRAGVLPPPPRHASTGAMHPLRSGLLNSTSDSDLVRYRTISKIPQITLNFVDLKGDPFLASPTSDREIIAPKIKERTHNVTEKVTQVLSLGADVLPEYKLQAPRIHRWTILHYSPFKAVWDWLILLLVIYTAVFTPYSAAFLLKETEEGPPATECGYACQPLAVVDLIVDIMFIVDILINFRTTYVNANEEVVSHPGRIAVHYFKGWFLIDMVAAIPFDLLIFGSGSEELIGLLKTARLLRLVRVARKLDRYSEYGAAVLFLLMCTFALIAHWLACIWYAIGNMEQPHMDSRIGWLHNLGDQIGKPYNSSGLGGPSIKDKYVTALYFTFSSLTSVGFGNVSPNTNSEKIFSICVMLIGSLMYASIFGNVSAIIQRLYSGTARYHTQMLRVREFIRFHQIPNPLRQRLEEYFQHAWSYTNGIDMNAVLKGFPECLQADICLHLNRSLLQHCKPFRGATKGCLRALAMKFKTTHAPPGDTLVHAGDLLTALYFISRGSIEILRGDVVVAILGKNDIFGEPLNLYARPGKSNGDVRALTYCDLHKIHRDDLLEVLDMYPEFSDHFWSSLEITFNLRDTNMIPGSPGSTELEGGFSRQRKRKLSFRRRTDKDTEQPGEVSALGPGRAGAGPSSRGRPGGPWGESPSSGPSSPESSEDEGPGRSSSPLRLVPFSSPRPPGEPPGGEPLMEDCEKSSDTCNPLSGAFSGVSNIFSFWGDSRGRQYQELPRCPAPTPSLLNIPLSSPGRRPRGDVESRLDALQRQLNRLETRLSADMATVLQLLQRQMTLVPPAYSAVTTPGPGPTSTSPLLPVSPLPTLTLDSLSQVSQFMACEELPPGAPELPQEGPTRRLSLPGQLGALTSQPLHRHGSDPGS

SMILES | hERG current change (%, negative = inhibition) at 10uM [%]
Nc1ncc(Br)cc1S(=O)(=O)NCCC(=O)N1CCN(c2ccccn2)CC1 | -55.4
CCCCN(CC)CCCNC(=O)c1ccc(CS(=O)(=O)c2ccccc2C)o1 | -35.2
COc1ccc(OCC(=O)NS(=O)(=O)c2ccccc2)cc1 | 15.3
COc1ccccc1-c1nnc(NC(=O)C(C)Sc2nncn2C)s1 (stereo not drawn) | -1.37
O=C(CN1C(=O)NC2(CCCCCC2)C1=O)Nc1ccc2c(c1)CCC2 | -5.72
O=C(CSc1nnc(-c2cccs2)n1Cc1ccccc1)NCc1ccc2c(c1)OCO2 | -75.8
O=C(NCc1ccccn1)c1ccc(OC2CCN(Cc3ccc(F)cc3F)CC2)cc1 | -25.9
CCC(/C=C1\Sc2ccc(OC)cc2N1CCO)=C\c1sc2ccc(OC)cc2[n+]1CCO.[Cl-] | -72.9
Cc1ccc(CCN2CC(C(=O)NCc3ccc4c(c3)OCO4)CC2=O)cc1 (stereo not drawn) | -37.2
O=C1CCC(=O)N1CCC(c1ccc(F)cc1)c1ccco1 (stereo not drawn) | 4.27
O=C(O)CC1SC(=O)NC1=O (stereo not drawn) | 4.76
CCOc1ccc(NC(=O)NCCCN2CCCC2)cc1 | -1.89
COC(=O)c1ccc2c(c1)S(=O)(=O)NC(=NCc1ccco1)S2 | -23.8
O=c1c2ccccc2n(Cc2ccc(Cl)cc2)c(=O)n1Cc1ccco1 | 4.77
Cc1ccc(-n2c(SCC(=O)Nc3ccc(N4CCOCC4)cc3)nc3ccccc3c2=O)cc1 | 6.08
O=C(CN1CCN(Cc2ccccc2)CC1)N/N=C\C=C/c1ccco1 | -26.9
Nn1c(SCC(=O)NCC2CCCO2)nnc1-c1ccc(OC(F)F)cc1 (stereo not drawn) | -68.5
CC(C)(C)c1nnc(NS(C)(=O)=O)s1 | 8.21
COc1ccc(C(=O)Nc2ccc(C(=O)NCCc3ccc(OC)c(OC)c3)cc2)cc1 | 30.5
O=C(CN1CCN(c2ccccn2)CC1)Nc1ccccc1Br | -31.6

SMILES | hERG current change (%, negative = inhibition) at 10uM [%]
COc1cccc(/C=N/NC(=O)CNC(=O)c2ccc(S(=O)(=O)N3CCOCC3)cc2)c1OC | -4.96
CC(=O)Nc1ccc(NC(=O)c2cccc(S(=O)(=O)N(C)C3CCCCC3)c2)cc1 | 6.97
Cc1ccc(NNC(=O)C(O)(c2cccc(C(F)(F)F)c2)c2cccc(C(F)(F)F)c2)cc1 | -7.55
CCn1c(=O)c2sccc2n2c(CCCC(=O)NC3CCN(Cc4ccccc4)CC3)nnc12 | -6.43
Nc1cccc(S(=O)(=O)Nc2ccccc2)c1 | 25.5
O=C(CCCc1ccccc1)Nc1ccnn1C1CCN(Cc2ccccc2F)CC1 | -49
Cc1ccc(Cl)cc1NC(=O)CC1NCCNC1=O (stereo not drawn) | 13.6
CCN(CC1CCCN(CCc2cccc(OC)c2)C1)C(=O)C=C(C)C (stereo not drawn) | -61.1
COc1cccc(N(C(=O)Cn2nnc(-c3cccs3)n2)C(C(=O)NC2CCCCC2)c2ccncc2)c1 (stereo not drawn) | 8
Cc1ccc(CNC(=O)CSc2ccsc2[N+](=O)[O-])cc1 | -4.87
COCCNC(=O)CCn1nc(-c2ccc(C)cc2)ccc1=O | -34.4
O=S(=O)(c1ccc(F)cc1)N1CCN(c2nc(-c3ccc(F)cc3)cs2)CC1 | -8.44
O=C(N/C(=C/c1cccc([N+](=O)[O-])c1)C(=O)N1CCCCCC1)c1ccco1 | -28.2
N#Cc1ccc(OCC(=O)N2CCN(C(=O)c3ccco3)CC2)cc1 | -71
COc1ccc(NC(=O)NCc2ccncc2)cc1 | 13.8
CC1(C)Cc2c(sc3c2C(=O)N(c2ccccc2)C2=NCCCN23)CO1 | 3.7
COC(=O)c1[nH]c(C)c(/C(O)=C2\C(=O)C(=O)N(CCN(C)C)C2c2cccs2)c1C (stereo not drawn) | 16.9
COc1cccc(CC2(CO)CCCN(CC3=Cc4cc(Cl)ccc4OC3)C2)c1 (stereo not drawn) | -7.49
Cl.c1ccc(Cn2nnnc2CN2CCCC2)cc1 | 2.31
CN1CCN(c2nc(-c3ccc(Br)cc3)nnc2-c2ccccc2)CC1 | -63.5

SMILES | hERG current change (%, negative = inhibition) at 10uM [%]
CC(C)CC(COCc1ccc([N+](=O)[O-])cc1)N1CCN(C(=O)c2ccc(C(F)(F)F)cc2)CCC1=O (stereo not drawn) | -67.1
CCCCCCCCCCCCN1[C@@H](CC(=O)OC)c2cc(F)cc(F)c2S1(=O)=O | 11.1
COc1ccc(C(=O)NC2CC2)cc1OC1CCN(Cc2ccc(F)cc2F)CC1 | -81.5
COC(=O)c1ccc(NC(=O)Cn2cnc3c(nnn3-c3cccc(OC)c3)c2=O)cc1 | 3.08
Cc1ccc(C(=O)N/C(=C\c2ccccc2)C(=O)NCC2CCCO2)cc1 (stereo not drawn) | -24.3
CCN(CC(=O)Nc1cccc(OC)c1)CC(=O)Nc1ccc(C)cc1Cl | -10.4
COc1c(C=O)cc2c3c1CCCN3CCC2 | 23.3
CCCCCCCNC(=O)C1(CC2CC(c3cccc(Br)c3)=NO2)CCN(C(=O)C2(C)CC2)CC1 (stereo not drawn) | -26
COCCCNC(=O)c1ccc2c(c1)OCO2 | -9.98
Cc1ccc(C)c(NC(=S)NNC(=O)c2csc(C)c2C)c1 | 1.72
O=C(O)CCCN=C1NC2(CCCC2)Cc2ccccc21 | -39.6
CCOC(=O)CNC(=O)CSc1nnc(-c2ccncc2)n1-c1ccc(Cl)cc1 | -8.18
COc1ccc(OC)c(N(CC(=O)NCC2CCCO2)S(=O)(=O)c2ccccc2)c1 (stereo not drawn) | 8.03
O=C1Cc2ccccc2Sc2ccc(O)cc21 | 16.4
COc1ccc(N2CCN(C(=O)C3CCCN(S(=O)(=O)c4ccc(C)cc4)C3)CC2)cc1 (stereo not drawn) | -53.4
O=C(CN1CCN(C(C(=O)Nc2ccc(F)cc2)c2ccccc2)CC1)NC1CC1 (stereo not drawn) | -27.8
CCOc1ccc(NC(=O)CCN2CCN(S(=O)(=O)c3ccc(OC)cc3)CC2)cc1 | -28.8
CCOC(=O)c1c(C)n(C)c2ccc(O)c(CN(CC)CC)c12.Cl | -20
O=c1cc(CSc2nnc(Nc3ccccc3)s2)nc2sccn12 | -27.6
CCCn1c2ccccc2c2cnn(CC(=O)NCCCN3CCCCC3)c(=O)c21 | -53.4
